# About 79,000 compounds went through this panel and 15% of them were active in at least one assay; those are over-represented in the sample as a whole. Unmarked numbers belong to inactive results. Activity calls are given as the source filed them. No stated cut-off is given here; in the data, active means growth inhibition above about 70%; inactive means the rest. Where a SMILES comes first, the peptide text is derived from it. [ ]: non-standard residue; d: D form. The star is where a group is joined. ξ: configuration not given here. Tos = Cc1ccc(S(=O)(=O)*)cc1; ξY = NC(Cc1ccc(O)cc1)C(=O)O
# Legend:
# [1] = NCI Yeast Anticancer Drug Screen. Data for the rad50 strain (AID 155);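 further: 0% = growth of vehicle-only cultures of the same strain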; conditions: S. cerevisiae rad50 strain growth inhibition; at 50.0 µM; stronger effect = higher value
# Method in brief: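 Yeast carrying a defined DNA repair defect were exposed to test compounds, and growth was compared with vehicle-treated controls to give percent inhibition.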
# [2] = NCI Yeast Anticancer Drug Screen. Data for the mec2-1 strain (AID 157); conditions: S. cerevisiae mec2-1 strain, at 50.0 µM, stronger effect = higher value
# Method in brief: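 Using mec2-1 yeast: add compound, measure growth, express inhibition versus vehicle-treated cultures.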
# [3] = NCI Yeast Anticancer Drug Screen. Data for the sgs1 mgt1 strain (AID 161);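 further: 0% = growth of cultures given vehicle only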; conditions: S. cerevisiae sgs1 mgt1 strain, at 50.0 µM, stronger effect = higher value
# Method in brief: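 This yeast growth screen uses a strain with defined DNA-repair lesions; compound-treated growth is compared with vehicle-treated growth.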
# [4] = NCI Yeast Anticancer Drug Screen. Data for the cln2 rad14 strain (AID 165);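 further: 0% = growth equal to vehicle treated cultures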; conditions: S. cerevisiae cln2 rad14 strain, at 50.0 µM, stronger effect = higher value
# Method in brief: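 Yeast strain cln2 rad14, bearing defects in cell cycle control and DNA repair, serves as the test system; values reflect growth inhibition compared with vehicle.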
# [5] = NCI Yeast Anticancer Drug Screen. Data for the bub3 strain (AID 167); conditions: S. cerevisiae bub3 mutant strain, at 50.0 µM, stronger effect = higher value
# Method in brief: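 Compounds were applied to a genetically altered yeast strain carrying a cell-cycle control defect. Growth inhibition was scored against vehicle-treated controls.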
# [6] = NCI Yeast Anticancer Drug Screen. Data for the mlh1 rad18 strain (AID 175); conditions: S. cerevisiae mlh1 rad18 strain growth inhibition; at 50.0 µM; stronger effect = higher value
# Method in brief: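 Steps: expose repair-defective yeast to compound; measure growth; express inhibition against vehicle-treated controls.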
Structure (SMILES),growth inhibition [1],growth inhibition [2],growth inhibition [3],growth inhibition [4],growth inhibition [5],growth inhibition [6]
COC1CCC(/C(C#N)=C/C2CCC(NC(C)=O)CC2)CC1 (configuration not stated),3.95%,0.65%,25.9%,1%,22.1%,5.2%
Cc1cc(N)c(N=Cc2ccccc2[N+](=O)[O-])cc1C,26.2%,11.5%,39.8%,-58.8%,24.8%,20.9%
COc1cc2c(cc1OC)-c1cc3ccc(OC)c(OC)c3c[n+]1CC2,-8.55%,-21.8%,23.6%,-14.1%,-9.45%,-4.35%
COC(=O)C(Cl)=C1CC1,5.7%,10.4%,-6.95%,18.6%,6.25%,-5.6%
CC1CCC(O)C(C(O)CC2CC(=O)NC(=O)C2)C1 (configuration not stated),23.3%,-3.3%,5.4%,-21.7%,4%,3.45%
CCC(S)(C(N)=O)c1ccccc1 (configuration not stated),3%,-10.4%,-7.55%,-26.8%,-4.8%,-18.2%
CCOCCOC(=O)C(C)OC(=O)/C(=C/C(=O)O)CCOCC (configuration not stated),-1%,-18.4%,-9.75%,-0.2%,-1.6%,8.85%
COC(=O)C(Cc1ccc(O)cc1)NC(=O)CNS(=O)(=O)c1ccc(C)cc1 (stereo not drawn) (Tos-Gly-[ξY]-OMe),35.8%,-4.1%,19.9%,10.9%,-1.2%,8.4%
Nc1nc(-c2ccccc2)c(Cl)c(-c2cc(Cl)ccc2O)n1,-1.45%,-1.3%,-10.4%,25.3%,4.25%,2.7%
CC(C)(C)C(=O)OCn1cc2c(=O)[nH]cnc2n1,11.9%,8.1%,28.6%,-3.75%,-8.7%,9.15%
Cn1c(=O)[nH]c(=O)c2[nH]c(=O)c(=O)n(C)c21,-3.15%,23.3%,1.55%,-1.9%,-9.5%,-13.1%
CCN(CC)CCCS/C(N)=N\S(=O)(=O)c1ccc(N)cc1,-6.35%,-41%,-20.2%,-7.8%,-0.5%,-16.6%
Cn1c(=O)c2c(n(C)c1=O)[n+]([O-])c([N+]1([O-])CCOCC1)n2C,-3.85%,-6.3%,-0.6%,-24.9%,-4.15%,3.2%
Oc1c(N=Nc2ccccc2)c2ccccc2c2ccc3ccccc3c12,-23.3%,-13.7%,-7.6%,-15.9%,-8.2%,6.85%
Nc1cccc(-c2nc3ncnc(N)c3[nH]2)c1,8.6%,-2.15%,-5.5%,-46.9%,-18.5%,-11.2%
Nc1nc([O-])c([I+]c2ccccc2)c(=O)[nH]1,-17.5%,-11.8%,3.7%,-8.5%,0.15%,-6.45%
BrC1c2ccccc2-c2nc3ccccc3nc21 (configuration not stated),11.2%,4.6%,1.6%,56.2%,17.1%,29.9%
C(=C\c1nc2ncccn2n1)/c1ccccc1,16.4%,-2.75%,6.55%,-20.9%,4.6%,-14.3%
COc1ccc(Sc2cccc(Cl)c2)c(C(=O)O)c1,-21.8%,-18.4%,-27.2%,3.8%,-0.55%,6.5%

Structure (SMILES),growth inhibition [1],growth inhibition [2],growth inhibition [3],growth inhibition [4],growth inhibition [5],growth inhibition [6]
Cc1cccc(O)c1C(=O)O,-8.15%,-12%,-15.6%,-9.45%,9.05%,-0.25%
CCCC(CC)C(=O)NC(N)=O (configuration not stated),-7.2%,-5.9%,-7.8%,-8.55%,-20.2%,8.7%
C=C[C@]1(C)C[C@@H](OC(=O)CO)[C@@]2(C)[C@H](C)CC[C@]3(CCC(=O)[C@H]32)[C@@H](C)[C@@H]1O,-28.6%,-23.3%,14.3%,30.2%,-49.4%,-2.15%
NC(=O)NC=O,10.8%,-3.95%,14.7%,1.25%,-14.6%,14.3%
CSc1nc(NC2OC(COC(C)=O)C(OC(C)=O)C(OC(C)=O)C2OC(C)=O)c(N=C(C)C(C)=O)c(=O)n1C (configuration not stated),16.2%,-7.75%,-14.2%,9.7%,1.2%,6.95%
Cc1ccc(S(=O)(=O)OCCNc2ccc([N+](=O)[O-])cc2[N+](=O)[O-])cc1,2%,6.8%,6.45%,11.8%,2.9%,7.85%
CCN(CC)CCN(C(=Nc1ccccc1)N1CCCCC1)c1ccccc1,6.8%,-35.2%,-11.5%,19%,28.1%,19.4%
O=C(O)c1cc(=O)c2[nH]c3ccccc3c2s1,-5.2%,-17.9%,-19.5%,9.55%,-22.6%,7.95%
C=CC(=O)OCCCCCCCCCC,47.8%,5.6%,28.8%,-0.7%,13.8%,42.1%
[N-]=[N+]=NC1(Cc2ccccc2)C(=O)c2cccc3c2N(CCC3)C1=O (configuration not stated),4.25%,8.55%,-0.65%,16.2%,25.7%,-11.2%
CCCCCCCCCCCc1cc(=O)n(-c2ccccc2)n1C,98.8% (active),99.2% (active),99.2% (active),98.4% (active),98.5% (active),99% (active)
CC[N+](CC)(CCO)CCCCCCCCCC[N+](CC)(CC)CCO,29.6%,-4.15%,10.6%,-15.3%,-1.15%,9.2%
CCC(C(O)c1ccccc1)[N+](=O)[O-] (configuration not stated),54.8%,31.3%,9.5%,-8.75%,-11.1%,10.3%
COc1c2occc2c(N)c2ccc(=O)oc12,-5.95%,-4.4%,-8.2%,-14.5%,-1.55%,-9.95%
O=C1OC(=O)C2CCC12 (configuration not stated),14%,-9.5%,3.5%,2.5%,12.5%,17.6%
Cc1cccnc1NC=O,-10.7%,-12.2%,-4.8%,-17.6%,-24.7%,-9.7%
C=CCC1=C2CCCCC2CCC1=O (configuration not stated),-5.7%,-27.8%,-15.9%,3.3%,-11%,4.95%
O=C1CCCC(=O)c2c(O)ccc(O)c21,4.4%,-4.15%,9.5%,-3.4%,10.7%,5.65%
